Rows were chosen to be rich in hits. Some 3.4% of all compounds tested hit in one or more screens of this group.
pPAFAH FP inh – pPAFAH (human) enzyme inhibition | recombinant pPAFAH, FP-rhodamine probe fluorescence polarization | inhibition, % at 3.39 µM | 330,000 tested, 1.5% active;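 active means inhibition above the mean inhibition across the screen plus 3 SD, cut at about 25% in these data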;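 further: inhibitors block binding of the rhodamine activity-based probe so polarization drops; 0% = enzyme with DMSO and 100% = wells lacking pPAFAH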
PP5 primary – blocks human protein phosphatase 5 activity; purified PP5c, OMFP substrate fluorescence; inhibition, % at 6.7 µM; 320,000 tested, 0.18% active; AID 1987;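 active means inhibition above the campaign's mean inhibition across all tested compounds plus 3 SD, cut at about 9.5% in these data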;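 further: 0% = DMSO only and 100% = 100 µM cantharidin control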
PAFAH1B3 FP inh – PAFAH1B3 (human) inhibition; Q15102; inhibition, % at 3.39 µM; AID 492972; 340,000 tested, 0.28% active; recombinant PAFAH1B3, FP-rhodamine probe, fluorescence polarization;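 active means inhibition above the screen-wide average of all tested compounds plus 3 SD, cut at about 25% in these data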;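 further: 0% = enzyme with DMSO only and 100% = wells lacking PAFAH1B3 protein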
PAFAH1B2 inh – blocks human PAF acetylhydrolase 1b catalytic subunit 2. 340,000 tested, 1.2% active. inhibition, % at 3.39 µM. P68402. recombinant PAFAH1B2, FP-rhodamine activity probe, fluorescence polarization. AID 492953;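 active means inhibition above the mean of all tested compounds plus 3 SD, cut at about 24% in these data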;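 further: 0% = enzyme with DMSO and 100% = wells lacking PAFAH1B2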
Target sequence (P68402 whole entry, looked up): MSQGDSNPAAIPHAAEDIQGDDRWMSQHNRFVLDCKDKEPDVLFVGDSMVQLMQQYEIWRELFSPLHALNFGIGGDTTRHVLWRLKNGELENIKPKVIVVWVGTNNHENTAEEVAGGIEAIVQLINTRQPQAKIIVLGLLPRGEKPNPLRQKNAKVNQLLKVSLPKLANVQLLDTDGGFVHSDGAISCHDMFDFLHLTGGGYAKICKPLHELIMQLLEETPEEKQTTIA
PP1 inh – counter-screen for PP5 inhibitors: inhibitors of human PP1-alpha; purified PP1alpha, OMFP fluorescence; 320,000 tested, 0.9% active; P62136; inhibition, % at 6.7 µM;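 active means inhibition above the mean inhibition of all tested compounds plus 3 SD, computed separately for each screening campaign, cut at about 15% in these data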
Target sequence (P62136 whole entry, looked up): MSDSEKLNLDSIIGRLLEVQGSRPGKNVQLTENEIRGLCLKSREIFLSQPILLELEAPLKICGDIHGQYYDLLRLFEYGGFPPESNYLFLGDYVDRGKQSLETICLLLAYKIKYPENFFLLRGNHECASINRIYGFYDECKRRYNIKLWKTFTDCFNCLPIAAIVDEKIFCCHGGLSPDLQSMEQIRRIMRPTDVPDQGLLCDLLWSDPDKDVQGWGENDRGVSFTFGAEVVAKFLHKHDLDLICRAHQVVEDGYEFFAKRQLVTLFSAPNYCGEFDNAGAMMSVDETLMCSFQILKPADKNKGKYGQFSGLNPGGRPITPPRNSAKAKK
PAFAH2 inh – inhibitors of human PAFAH2; Q99487; recombinant PAFAH2, FP-rhodamine activity probe, fluorescence polarization; inhibition, % at 3.39 µM; 340,000 tested, 0.99% active; AID 492956;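 active means inhibition above the mean over all tested compounds plus 3 SD, cut at about 30% in these data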;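 further: inhibitors block probe labeling of enzyme so polarization drops; 0% = enzyme with DMSO and 100% = wells lacking PAFAH2 protein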
PAFAH2 confirm – PAFAH2 (human) inhibition, confirmed. 2,300 tested, 65% active. recombinant PAFAH2, FP-rhodamine activity probe, fluorescence polarization. shares compounds with PAFAH2 inh. inhibition, % at 3.39 µM;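 active means mean inhibition over three repeats above a set limit taken from the earlier primary screen, cut at about 30% in these data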;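 further: inhibitor blocks binding of rhodamine activity probe so polarization falls; 0% = enzyme with DMSO and 100% = wells lacking PAFAH2 protein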
Numbers without * were called inactive; . = no result given.

SMILES	pPAFAH FP inh	PP5 primary	PAFAH1B3 FP inh	PAFAH1B2 inh	PP1 inh	PAFAH2 inh	PAFAH2 confirm
CCS(=O)(=O)c1ccc(O)c(NC(=O)Nc2ccccc2)c1	13.1	1.6	-4.8	3.2	-1.1	44.9*	29.4
CC1CCCCC1NC(=O)COC(=O)c1ccc2c(c1Cl)C(=O)c1ccccc1C2=O (stereo unspecified)	20.3	-0.9	5.2	0.2	0.8	53.9*	54.9*
O=C(OCc1nnc(-c2ccc([N+](=O)[O-])cc2)o1)c1ccc(F)c(S(=O)(=O)N2CCOCC2)c1	.	.	-2.2	5.5	.	30.1*	22.4
N#Cc1ccccc1NC(=O)COC(=O)c1ccc(F)cc1F	16.0	1.7	10.6	1.1	-5.3	46.3*	17.4
CCOC(=O)C(C)Oc1ccc(NC(=O)C(Cl)Cl)cc1 (stereo unspecified)	2.1	0.1	10.3	-0.7	-2.9	0.2	.
Cc1ccc(-n2c(N)c(C(=O)Nc3ccccc3F)sc2=S)cc1C	1.7	2.3	10.4	2.1	-1.7	5.6	.
Cc1cc(C)c2sc(N(CCCN(C)C)C(=O)c3ccc(S(=O)(=O)N4CCc5ccccc5C4)cc3)nc2c1	-3.0	5.2	7.6	3.9	7.8	7.9	.
O=C(COc1ccccc1)NC1CCCCC1	-1.6	1.8	5.8	1.2	1.4	-6.9	.
COc1ccc(C(=O)OCC(=O)NCC2CCCO2)cc1S(=O)(=O)N1CCCc2ccccc21 (stereo unspecified)	9.9	2.6	-1.7	6.0	-1.6	33.9*	27.2
CCOc1ncccc1C(=O)OCC(=O)Nc1ccc2c(c1)OCO2	21.7	3.1	-0.8	3.8	-1.9	31.7*	35.9*
O=C(COC(=O)/C=C/c1cccc(Br)c1)NC1CCCC1	12.8	.	13.1	-2.3	.	65.6*	59.1*
O=C1CC(=O)Nc2cc(S(=O)(=O)N3CCOc4ccc(Cl)cc43)ccc2N1	-1.6	-0.6	-2.0	1.9	0.1	45.2*	39.8*
O=C(Nc1ccc2oc(-c3ccncc3)nc2c1)c1ccc2c(c1)OCCO2	-5.1	2.6	10.0	-0.2	14.7	-0.8	.
CCOc1ncccc1C(=O)OCC(=O)c1ccc(Cl)s1	8.0	3.9	7.8	3.6	2.1	44.3*	17.4
O=C(N/N=C/c1cccc(Cl)c1)C(c1ccncc1)N1CCOCC1 (stereo unspecified)	7.0	1.2	1.9	2.8	-0.1	50.5*	40.7*
Cc1cccc(C(=O)Nc2cc(Cl)ccc2-n2cncn2)c1[N+](=O)[O-]	7.8	-0.1	1.1	1.5	-7.2	39.3*	31.1*
Cc1ccc(N2CC(C(=O)N3CCN(c4ccccn4)CC3)CC2=O)cc1 (stereo unspecified)	.	.	1.4	3.0	.	-1.7	.
CC(=O)Nc1ccc(S(=O)(=O)N2CCN(C(=O)c3ncoc3-c3ccc(F)cc3)CC2)cc1	3.2	2.5	0.1	2.9	4.4	4.1	.
N#Cc1ccccc1NS(=O)(=O)c1cc2c3c(c1)CCN3C(=O)CC2	5.0	-1.6	3.8	4.3	1.1	-0.7	.
O=C(OCc1nnc(-c2ccc(Cl)cc2)o1)c1ccc(O)cc1	7.3	2.0	2.1	0.8	1.9	74.5*	68.1*
Cc1ccc(C(=O)OCC(=O)NCC(F)(F)F)cc1C	6.0	0.9	-4.2	6.6	1.1	53.4*	49.5*
COc1cccc(CCNC(=O)CC2C(=O)NCCN2Cc2ccc(C)o2)c1 (stereo unspecified)	4.1	3.4	5.1	0.4	1.2	-5.5	.
Cc1ccc(Cn2nnc3c(=O)[nH]c(C4CCN(S(=O)(=O)c5ccc(F)cc5)CC4)nc32)cc1	9.6	1.6	-4.7	1.4	14.3	4.1	.
Cc1c(CNC(=O)C2CC2)c(-n2cccc2)n(Cc2ccccc2)c1C	-2.6	-0.2	3.7	-0.8	5.4	4.9	.
O=C(OCC(=O)c1ccc(Cl)s1)c1ccc(CO)cc1	-1.2	0.5	5.0	4.6	-3.5	60.8*	51.0*
SMILES	pPAFAH FP inh	PP5 primary	PAFAH1B3 FP inh	PAFAH1B2 inh	PP1 inh	PAFAH2 inh	PAFAH2 confirm
CCOc1ccc(C(=O)OCC(=O)Nc2ccc3c(c2)OCCO3)cc1OC	0.4	-1.9	-2.8	8.3	-0.7	74.0*	82.7*
O=C(Nc1ccc(OC(F)(F)F)cc1)c1ccc2nc[nH]c2c1	1.9	3.3	5.6	4.5	3.8	-3.7	.
Cc1nn(-c2ccccc2)c(C)c1C(=O)OCC(=O)Nc1ccc2c(c1)OCO2	6.0	3.3	6.9	-1.1	1.0	34.6*	30.2*
O=C(OCC1COc2ccccc2O1)c1ccccc1F (stereo unspecified)	11.8	0.1	3.5	-1.0	-2.6	38.6*	23.8
CCOC(=O)c1c(NC(=O)C2C3C=CC(C3)C2C(=O)O)sc2c1CCC(CC)C2 (stereo unspecified)	6.1	1.6	-2.5	17.3	3.8	0.8	.
CC1CCN(S(=O)(=O)c2ccc(C(=O)N(C)C3CCS(=O)(=O)C3)cc2)CC1 (stereo unspecified)	-6.9	-2.0	7.3	12.7	-4.5	-2.4	.
COc1ccc(CC(=O)O)cc1O	4.8	-0.2	-2.6	-3.5	-2.1	6.2	.
Cc1ccc(S(=O)(=O)ON2C(=O)c3cccc4cccc(c34)C2=O)cc1	2.8	1.9	16.7	2.7	-1.5	30.2*	26.2
O=C(COC(=O)Cn1cc(C(F)(F)F)ccc1=O)Nc1ccccc1	-0.5	0.2	0.2	0.6	-3.8	68.4*	60.4*
COc1ccc(C(=O)OCC(=O)NCc2cccs2)c(OC)c1OC	6.0	.	12.8	6.8	.	71.8*	64.7*
COc1cccc(NC(=O)COC(=O)c2ccc(F)cc2F)c1	21.5	2.5	2.4	3.7	-5.6	72.7*	60.6*
Cc1cccc(-n2c(C)cc(/C=C3\NC(=O)NC3=O)c2C)c1	-3.0	-0.2	2.9	6.2	-7.5	5.8	.
COc1ccc(/C=C/C(=O)OCC(=O)NC2CCCC2)c(OC)c1	22.9	2.6	3.6	2.8	-5.6	86.4*	84.6*
CC(C)C(=O)NC(C)C(c1cccs1)N1CCN(c2ccccc2)CC1 (stereo unspecified)	6.9	3.1	5.6	4.3	0.9	8.1	.
CCOC(=O)c1cc(C(=O)NNC(=O)c2cccc([N+](=O)[O-])c2)c(C)nc1C	.	.	-2.2	-6.9	.	-5.4	.
Cc1cc(C)c(-c2c(N)cc(Br)cc2Br)c(N)c1	.	.	12.6	3.5	.	4.4	.
CCn1c(SCC(=O)Nc2cccc(NC(=O)c3cccs3)c2)nnc1-c1ccncc1	-1.6	-4.5	1.4	1.1	5.5	2.6	.
COc1cc(C(=O)O[C@H]2C/C(C)=C/CC[C@]3(C)O[C@@H]3C(O)C2C(C)C)cc(OC)c1OC (stereo partly specified)	1.8	3.4	4.2	5.2	2.7	-4.1	.
COc1cccc(C(=O)OCC(=O)c2ccc(Br)s2)c1OC	18.8	2.6	3.7	-1.6	3.5	62.2*	51.7*
COc1ccc(-c2c(-c3ccsc3)oc3ccc(N4CCOCC4)cc23)cc1	14.0	1.8	8.8	1.7	3.6	11.4	.
NS(=O)(=O)c1cccc(NC(=O)COC(=O)CC2CC3CCC2C3)c1 (stereo unspecified)	1.5	0.9	5.5	20.8	-1.7	34.6*	18.7
Cc1ccc(CNc2ncc(-c3ccccc3)n2C)o1	2.5	0.4	-3.9	-1.3	5.0	-0.1	.

Screens deposited in PubChem by The Scripps Research Institute Molecular Screening Center.
